A selection: hits, their analogues and other compounds. The true share with any hit is near 2.2%.
cardiac RTF act: increases calcium sensitivity of human cardiac regulated thin filaments; P19429+P45379; IANBD-labeled TnC RTF fluorescence at EC20 calcium; 0% EC20 calcium, 100% full calcium; actives 0.24% (n = 340,000); activation, % at 7.2 µM;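 active = activation above the mean over all tested compounds plus 3 SD, cut at about 30% in these data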;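 note: rise in fluorescence read as greater calcium sensitivity of cardiac thin filaments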
CRFBP-R2 agonist: agonists of human CRF-binding protein/CRF-R2 receptor complex | actives 0.46% (n = 350,000) | AID 588473 | HEK293 CRF-R2/CRF-BP, calcium dye fluorescence (FLIPR); percent of saturating CRF peptide response | activation, % at 13.2 µM;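 active = activation of at least 50%, plus an integration ratio under a set limit after plate pattern correction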
Cardiac RTF inh: cardiac RTF calcium desensitization; IANBD-labeled cardiac RTF, Ca2+ fluorescence; inhibition, % at 7.15 µM; actives 0.12% (n = 340,000); AID 493244;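 active = inhibition above the mean inhibition of all tested compounds plus 3 SD, cut at about 17% in these data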;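 note: assay run at fixed EC70 calcium of 1.6 mM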
CRFBP-R2 block: blocks CRF-induced signaling of the CRF-BP/CRF-R2 complex. HEK293 CRF-R2/CRF-BP, CRF-induced calcium fluorescence. inhibition, % at 11.8 µM. actives 0.59% (n = 350,000). AID 588475;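 active = inhibition of the ligand-induced calcium signal above about 50% at the single tested concentration, limit read from the data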
Myeloid diff MLP: compounds promoting myeloid differentiation | AID 624256 | ER-HoxA9 myeloid progenitors, lysozyme-GFP differentiation, flow cytometry | calls only at 10 µM | actives 1% (n = 360,000);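 active = normalized GFP-positive differentiation at or above the plate's own cutoff, the solvent-only control mean plus 3 SD; inconclusive = no clear call, values can overlap the other calls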;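 note: cells exposed to compound for four days before flow analysis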
Each line names hits and unclear results; the compound was inactive in the other large screens; ! = a repeat was not active.

Cc1ccc(C)c(NC(=O)c2ccccc2NS(=O)(=O)c2cc([N+](=O)[O-])ccc2C)c1	CRFBP-R2 agonist 63.0, CRFBP-R2 block 77.9
CCOC(=O)CC1C(=O)NCCN1C1CCCC1 (stereo not drawn)	none
CN(Cc1cnc2nc(N)nc(N)c2n1)c1ccc(C(=O)N[C@@H](CCC(=O)O)C(=O)O)cc1	Myeloid diff MLP active!
CCOC(=O)c1nnn(CC(=O)N2N=C(c3cc(C)ccc3C)CC2c2ccc(OC)cc2)c1C(=O)OCC (stereo not drawn)	none
Cc1cc(C)cc(Nc2nc(-c3ccc(S(=O)(=O)N4CCCC4)cc3)cs2)c1	Myeloid diff MLP active
CCc1ccc(S(=O)(=O)/N=C2\C=C(Nc3ccc(O)cc3)C(=O)c3ccccc32)cc1	CRFBP-R2 block 140.1, Myeloid diff MLP inconclusive
Cc1ccc(C(=O)CC(=O)c2cc(Cl)ccc2O)cc1	CRFBP-R2 agonist 68
CN(c1ccc(C(=O)N2CCN(Cc3ccc4c(c3)OCO4)CC2)cc1)S(=O)(=O)c1ccccc1	CRFBP-R2 block 68
CN(C)c1cccc(C(=O)OCC(=O)Nc2ccccc2-c2ccccc2)c1	none
Cc1onc(-c2ccccc2Cl)c1C(=O)N1C=CC(C(F)(F)F)=NCC1	none
C[n+]1c2n(c3ccccc31)N=C(c1ccc(Cl)cc1)CS2	Myeloid diff MLP active
Cc1ccccc1CN1C(=O)CSCC1(C)C(=O)Nc1ccc2c(c1)OCCO2 (stereo not drawn)	none (no result: cardiac RTF act, CRFBP-R2 agonist, Cardiac RTF inh, CRFBP-R2 block)
CC1=C(c2ccccc2)C(O)(c2ccccc2)C(C)C1=O (stereo not drawn)	CRFBP-R2 block 59
COc1ccc(-c2c(C)c3ccc(O)cc3oc2=O)cc1OC	none
COc1ccc(/C=N/OCC(=O)OCC(=O)N(C)c2ccccc2)cc1	none
Cc1ccc2nc3c(cc(C(N)=S)c(=N)n3CCCOC(C)C)c(=O)n2c1	Myeloid diff MLP active
O=C1c2ccccc2S(=O)(=O)N1CC(O)COc1ccc(Cl)cc1 (stereo not drawn)	none
Fc1cccc(Cl)c1C1SCc2nc3ccccc3n21 (stereo not drawn)	none (no result: cardiac RTF act, CRFBP-R2 agonist, Cardiac RTF inh, CRFBP-R2 block)
CCc1c(C)nc(SCC(=O)NNC(=O)c2ccco2)[nH]c1=O	Myeloid diff MLP active
CCn1cc(CN2CCC(C(=O)Nc3ccc(Oc4cccnc4)cc3)CC2)cn1	none
Cc1cc(NCCCN2CCOCC2)n2nc(C)c(-c3ccc(F)cc3)c2n1	none
COc1ccc2oc(=Nc3cc(F)ccc3F)c(C(N)=O)cc2c1	Myeloid diff MLP active
COc1ccc(S(=O)(=O)N(C)c2ccc(C(=O)Nc3ccccc3C(=O)N3CCOCC3)cc2)cc1OC	none
Nc1ccc(CN2CCCCCC2)cc1	Myeloid diff MLP active
CC(C)n1nnnc1C1c2ccccc2C(=O)N1Cc1cccs1 (stereo not drawn)	none (no result: cardiac RTF act, CRFBP-R2 agonist, Cardiac RTF inh, CRFBP-R2 block)
COc1cc(OC)c(OC)cc1/C=C1/Cc2ccccc2C1=O	cardiac RTF act 31, CRFBP-R2 agonist 51
O=C1/C(=C/c2ccc(O)c(O)c2)Oc2cc(O)ccc21	none
O=C(NC(=S)N1CCN(c2ccc(F)cc2)CC1)c1cccs1	CRFBP-R2 block 50
O=C(COC(=O)C1CC2CCCC(C1)C2=O)Nc1cccc(F)c1 (stereo not drawn)	none
CC(=O)Nc1ccc2nc3ccccc3nc2c1	CRFBP-R2 block 83.7
C#CCSc1nc(C)cc(C(=O)OCC)c1C#N	CRFBP-R2 block 82.2
Cn1cc(/C=C2\SC(=S)N(NC(=O)c3cccc(Cl)c3)C2=O)c2ccccc21	cardiac RTF act 45.0
O=P1(O)Cc2ccccc2-c2ccccc21	none
Cc1ccc2c(c1)c1c3n2CCN(CC#N)C3CCC1 (stereo not drawn)	none
CN(C)c1ccc(/C=C2/C[N+](C)(C)C/C(=C/c3ccc(N(C)C)cc3)C2=O)cc1	none (no result: Myeloid diff MLP)
O=C(O)c1cccc(-c2ccc(/C=c3/sc4nc5ccccc5n4c3=O)o2)c1	CRFBP-R2 agonist 69
O=C1N/C(=N\S(=O)(=O)Cc2ccccc2)S/C1=C/c1cc([N+](=O)[O-])ccc1O	CRFBP-R2 agonist 104
CCOc1nc(C)ccc1-c1noc(-c2ccccn2)n1	CRFBP-R2 block 111
CCN(CC(=O)Nc1ccccc1-c1ccccc1)Cc1nc2ccccc2c(=O)[nH]1	Myeloid diff MLP active
CN1C(=O)C(C)(C)c2cc(S(=O)(=O)N3CCN(c4ccc(F)cc4)CC3)ccc21	none
Cc1cnc(NC(=O)C2CC(=O)N(c3cccc(Cl)c3)C2)s1 (stereo not drawn)	none
CN1CC=C2C(C#N)=C(N)C(C#N)(C#N)C(c3cccc(Cl)c3Cl)C2C1 (stereo not drawn)	none
O=C(COc1cccc2cccnc12)NCC(F)(F)F	none
COc1cc(C2NC(=O)c3ccccc3O2)ccc1OC(C)C (stereo not drawn)	Myeloid diff MLP active
CCN(CCn1cccn1)C(=O)CC1C(=O)NCCN1CCc1ccccc1 (stereo not drawn)	none
O=c1c(-c2nc3ccccc3s2)cccn1Cc1ccccc1	Myeloid diff MLP active
COc1cc(C(=O)NCC(c2cccs2)N2CCOCC2)cc(Br)c1OCc1ccccc1 (stereo not drawn)	none
COc1cc(NC(=O)[C@H](C)NC(=O)N2CCn3c2nc2ccccc23)cc(OC)c1	CRFBP-R2 block 86
CC(=O)Nc1ccc(N(C(=O)Cc2cccs2)C(C(=O)NC2CCCC2)c2ccncc2)cc1 (stereo not drawn)	none
CCCN1C2CCCC1CC(NC(=O)c1ccc(C(C)(C)C)cc1)C2 (stereo not drawn)	none
Cc1ccc(NC(=O)COC(=O)c2cccnc2Cl)cc1S(=O)(=O)N1CCOCC1	CRFBP-R2 block 64
Cc1ccc(S(=O)(=O)N2CCC(=O)N(C(COCc3ccc(Cl)c(Cl)c3)Cc3ccccc3)CC2)cc1 (stereo not drawn)	CRFBP-R2 agonist 71 (no result: cardiac RTF act, Cardiac RTF inh, Myeloid diff MLP)
NC(=O)c1c(NC(=O)c2ccccc2)sc2c1CCN(Cc1ccccc1)C2	cardiac RTF act 49, CRFBP-R2 agonist 178
Cc1ccc2nc(Cl)c(/C=C/C(=O)c3ccco3)cc2c1	CRFBP-R2 block 101
CC(OC(=O)c1ccc2ncsc2c1)C(=O)Nc1cccc(Cl)c1 (stereo not drawn)	Myeloid diff MLP inconclusive
COCC(C)NCc1ccccc1C (stereo not drawn)	none
CC(=O)c1cccc(NC(=S)NC(=O)Cc2ccc(Cl)cc2)c1	CRFBP-R2 agonist 63
COc1ccc(C(=O)C[C@@H]2OC3CCCCC3N2S(=O)(=O)c2ccc(C)cc2)cc1OC (stereo partly drawn)	none (no result: cardiac RTF act, CRFBP-R2 agonist, Cardiac RTF inh, CRFBP-R2 block)
COc1ccc(C(=O)NC(=S)Nc2ccc3c4c(cccc24)CC3)cc1OC	none
COc1cc(C=O)ccc1Oc1cnccn1	CRFBP-R2 block 55.9
Cn1cc(/C=C2\SC(=S)N(NC(=O)c3ccccc3)C2=O)c2ccccc21	cardiac RTF act 70.2, CRFBP-R2 agonist 71.9
CC(/C=C1\SC(=S)N(CC(=O)O)C1=O)=C\c1ccccc1	none
CCn1ccnc1CNC(=O)C1CCC(=O)N(Cc2ccccc2F)C1 (stereo not drawn)	none
